High-throughput results from PubChem BioAssay.
HTR2A ag: activates the mouse 5-HT2A serotonin receptor; P35363; CHO-K1 mHTR2A beta-arrestin complementation, luminescence; percent of 30 µM serotonin response; activation, % at 7.6 µM; 0.66% of 360,000 active;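 active = activation above a run cutoff, the mean activation of all tested compounds plus 3 SD, cut at about 14% in these data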;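 note: 0% = plate median of compound wells and 100% = 30 µM serotonin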
MOR-DOR ag: agonists of human mu-delta opioid receptor heterodimerization. P35372+P41143. cells, OPRM1-OPRD1 heterodimerization, luminescence. activation, % at 9.3 µM. 0.3% of 340,000 active; in the data active = activation above about 18%;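 note: 0% = vehicle-treated cells and 100% = reference agonist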
MOR-DOR inv ag-1: inverse agonist of human OPRM1-OPRD1 heterodimerization; P35372+P41143; cell-based MOR-DOR heterodimer luminescence, inverse agonism; inhibition, % at 9.3 µM; 0.21% of 340,000 active; in the data active = inhibition above about 22%, passing the limit was not always enough;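 note: 0% = cells with DMSO and 100% = wells without cells with DMSO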
HTR5A inv ctr: HTR5A inverse agonism, opioid heterodimer counter-screen. P47898. inhibition, % at 9.3 µM. AID 504634. HTR5A cell line, luminescence. 0.083% of 340,000 active; in the data active = inhibition mostly above about 23%, no sharp cut-off; inactive = mostly below about 18%;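 note: 0% = cells with DMSO and 100% = no-cell wells with DMSO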
Target sequence (P47898 whole entry, looked up): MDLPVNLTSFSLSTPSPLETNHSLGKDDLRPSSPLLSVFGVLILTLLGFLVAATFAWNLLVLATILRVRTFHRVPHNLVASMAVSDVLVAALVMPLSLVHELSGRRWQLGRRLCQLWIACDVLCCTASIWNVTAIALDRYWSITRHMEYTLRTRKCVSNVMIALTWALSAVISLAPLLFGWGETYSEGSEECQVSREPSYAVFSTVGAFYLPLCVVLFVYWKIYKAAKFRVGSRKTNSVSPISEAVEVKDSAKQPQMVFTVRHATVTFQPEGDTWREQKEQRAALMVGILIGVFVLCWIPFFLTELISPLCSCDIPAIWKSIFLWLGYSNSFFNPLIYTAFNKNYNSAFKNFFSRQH
HTR5A ag ctr: counter-screen for OPRM1-OPRD1 agonists: human HTR5A agonism; AID 504692; P47898; activation, % at 9.3 µM; HTR5A agonist assay, luminescence, cell-based; 0.61% of 340,000 active; in the data active = activation mostly above about 9.5%, no sharp cut-off; inactive = mostly below about 7.6%;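 note: 0% = cells with vehicle only and 100% = reference agonist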
MOR-DOR inv conf: confirmation of human OPRM1-OPRD1 heterodimerization inverse agonists | AID 504900 | 20% of 580 active | cells expressing OPRM1/OPRD1 heterodimer, luminescence | inhibition, % at 9.3 µM | shares compounds with MOR-DOR inv ag-1; in the data active = inhibition above about 32%;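 note: 0% = cells with DMSO and 100% = wells lacking cells with DMSO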
HTR5A inv count: inverse agonist of human HTR5A in OPRM1-OPRD1 counter-screen | shares compounds with MOR-DOR inv ag-1 | HTR5A-expressing cells, luminescence, inverse agonism | inhibition, % at 9.3 µM | 580 tested, under 10 active | AID 504914;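 note: 0% = cells with DMSO and 100% = no-cell wells with DMSO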
MOR-DOR inv ag-2: counter-screen for HTR5A inverse agonists: OPRM1-OPRD1 heterodimerization inverse agonism | shares compounds with HTR5A inv ctr | U2OS counter-screen cells, complementation luminescence | inhibition, % at 9.3 µM | 190 tested, under 10 active | AID 504912;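 note: 0% = cells with DMSO and 100% = wells without cells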
HTR5A inv confrm: HTR5A (human) inverse agonism, confirmation; inhibition, % at 9.3 µM; HTR5A-expressing cells, luminescence; shares compounds with HTR5A inv ctr; 190 tested, under 10 active;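 note: 0% = cells with DMSO and 100% = no cells with DMSO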
OPRM1 ag: counter-screen for mouse HTR2A agonists: human mu opioid receptor agonists | shares compounds with HTR2A ag | U2OS OPRM1 beta-arrestin PathHunter, luminescence; DMSO 0%, DAMGO 9.3 µM 100% | activation, % at 9.3 µM | 5.3% of 2,300 active;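 active = mean activation above the mean of DMSO-only wells plus 3 SD, cut at about 0.5% in these data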
HTR2A ag conf: mouse HTR2A agonism confirmed; 19% of 2,300 active; CHO-K1 PathHunter beta-arrestin recruitment, luminescence; DMSO 0%, 30 µM serotonin 100%; shares compounds with HTR2A ag; activation, % at 7.6 µM;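 active = mean activation across triplicates above the hit threshold derived in the original primary screen, cut at about 15% in these data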
* = called active by the depositor; i = inactive; x = not tested or not shown. Sampled rows, rich in hits. Any-hit rate of the full collection: about 1.6%. Unless noted, the rule behind the calls is not given here.

SMILES | HTR2A ag | MOR-DOR ag | MOR-DOR inv ag-1 | HTR5A inv ctr | HTR5A ag ctr | MOR-DOR inv conf | HTR5A inv count | others
COC(=O)CC1(C(=O)OC)Oc2ccc(Br)cc2C(=O)N1c1cc(Cl)c(Cl)cc1Cl (stereo not drawn) | 1.8 | 5.5 | -27.7 | -32.4 | 1.6 | x | x
COc1ccccc1NC(=O)c1ccc(NC(=O)c2nc3nccc(C)n3n2)cc1 | -2.4 | -2.5 | 10.5 | 5.3 | -2.1 | x | x
COc1ccc(NC(=O)c2ccc(NC(=O)c3nc4nccc(C)n4n3)cc2)cc1 | -7.6 | -0.7 | 2.6 | 36.0* | -2.1 | x | x | MOR-DOR inv ag-2=-9.6;HTR5A inv confrm=13.2
OCCNc1cnc2ccccc2n1 | 13.7 | -0.8 | 4.3 | -1.1 | 0.4 | x | x
CCOC(=O)C1CCN(C(=O)c2sc3ncn(CC(=O)N4CCCCC4)c(=O)c3c2C)CC1 | -1.6 | x | x | x | x | x | x
CCc1cccc(CC)c1NC(=O)C1SC(=Nc2ccccc2C)C(c2nc3ccccc3s2)=C1N (stereo not drawn) | -1.0 | -0.1 | 0.4 | -2.1 | -0.8 | x | x
CCOc1cccc(/C=C/c2ccc3cccc(O)c3n2)c1OC | -18.3 | -0.7 | 3.2 | 52.7* | -14.9 | x | x | MOR-DOR inv ag-2=0.1;HTR5A inv confrm=-6.7
COc1cc(C(=O)NC(=S)NCc2ccncc2)cc(OC)c1OC | -2.4 | x | x | x | x | x | x
COc1ccccc1NC(=O)COC(=O)CN1C(=O)C(=O)c2ccccc21 | 5.4 | -8.0 | 56.5* | 9.8 | 0.9 | 8.4 | 5.6
COC(=O)CCC/C=C1/SCC(NC(=O)c2ccccc2)C1=O (stereo not drawn) | 0.9 | -5.6 | 33.2* | -15.0 | -0.9 | -372.1 | -48.8
O=C(CN1C(=O)C2C3CC(C(Br)C3Br)C2C1=O)OCC(=O)c1cccc([N+](=O)[O-])c1 (stereo not drawn) | -1.4 | -12.1 | 60.9* | 17.7 | -6.5 | 37.8* | 14.3
Oc1cccc2ccc(/C=C/c3ccccc3Cl)nc12 | -17.9 | -1.8 | 9.2 | 62.2* | -17.0 | x | x | MOR-DOR inv ag-2=-12.9;HTR5A inv confrm=47.1*
CCn1c(Cc2ccccc2)nnc1SC(C)C(=O)NC1CC1 (stereo not drawn) | 5.1 | -3.3 | 16.3 | -13.5 | 0.6 | x | x
COc1ccc(Oc2ccc(C(F)(F)F)cc2NC(=O)c2ccc(OC)cc2)cc1 | -1.2 | 3.4 | -17.1 | -25.4 | -2.0 | x | x
CC1CCCCN1CCNC(=O)C1CCN(S(=O)(=O)N2CCCCC2)CC1 (stereo not drawn) | 15.4* | -2.2 | 13.1* | -18.4 | 7.9 | -155.7 | -18.8 | OPRM1 ag=-0.5;HTR2A ag conf=-2.1
CC(=O)OCC1(C)CN(c2ccccc2)N(C(C)=O)C1=O (stereo not drawn) | 3.0 | -8.1 | 39.9* | 10.9 | -4.6 | -52.0 | -202.4
COc1ccc(C2=NN(C(=O)COC(=O)c3ccc(S(C)(=O)=O)c([N+](=O)[O-])c3)C(c3ccco3)C2)cc1 (stereo not drawn) | 3.4 | 15.7 | -68.6 | 7.3 | -1.9 | x | x
CC(=O)c1ccc(NC(=O)CN2C(=O)COc3ccc(S(=O)(=O)N4CCCC4)cc32)cc1 | 3.5 | -2.4 | 13.0 | 11.6 | -3.2 | x | x
Cn1cnc([N+](=O)[O-])c1S(=O)(=O)Oc1ccc(Cl)cc1 | 4.9 | -8.1 | 39.5* | 23.7 | -6.0 | -24.5 | 20.4
O=C(COc1cccc2c1CCN(Cc1ccc(Cl)cc1)C2=O)N1CCOCC1 | 0.1 | -0.9 | 4.3 | 2.9 | -1.1 | x | x
COc1ccccc1C1CCN(C(=O)c2ccccc2)CC1 | -1.4 | -0.8 | 3.7 | -21.3 | 5.7 | x | x
CC(C)(C)CN1CCC(Oc2cccc(C(=O)NCCCOc3cccnc3)c2)CC1 | 9.8 | 1.2 | -6.2 | -15.0 | 4.0 | x | x
O=C(Cc1ccccc1)NCC(=O)OCC(=O)c1cccc([N+](=O)[O-])c1 | -2.0 | -12.5 | 64.4* | 19.3 | -7.9 | 58.1* | 7.6
Cn1c(=O)c2c(nc(N3CCNCC3)n2Cc2cccc3ccccc23)n(C)c1=O | -2.3 | -7.5 | 42.3* | 17.9 | -6.7 | 4.5 | 23.0
